# NR5A2 inv ag – inverse agonists of human LRH-1 (NR5A2); inhibition, % at 3.6 µM; 0.13% of 360,000 active; HEK293T StAR-luciferase reporter, LRH-1 transfected, 24 h; O00482;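 active = inhibition above the mean inhibition of all tested compounds plus 3 SD, cut at about 73% in these data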;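 note: 0% = DMSO wells and 100% = reporter-only cells lacking LRH-1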
# SRC2 inh – human SRC2 (NCOA2) inhibition. HEK293 GAL4-SRC2 luciferase reporter, luminescence. inhibition, % at 9 µM. 0.17% of 370,000 active;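 active = inhibition above the mean inhibition of all tested compounds plus 3 SD, set per campaign, cut at about 52% in these data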;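 note: 0% = DMSO treated cells and 100% = cells given Gossypol at 36 µM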
# NCOA1 inh – inhibits human SRC1 coactivator. inhibition, % at 3.6 µM. Q15788. 0.12% of 360,000 active. HEK293 GAL4-SRC1 luciferase reporter, luminescence. AID 588354;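 active = inhibition above the campaign mean plus 3 SD, with each screening campaign given its own cutoff, cut at about 60% in these data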;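 note: 0% = DMSO treated cells and 100% = gossypol at 36 µM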
# Shn3 3UTR inh – Schnurri-3 reporter inhibition in Clone20 osteoblasts; inhibition, % at 12.5 µM; 0.52% of 360,000 active; Clone20 osteoblast Shn3 3'UTR firefly luciferase, 24 h; AID 588674;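 active = mean inhibition of at least 75% with every replicate also reaching 75%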;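 note: 0% = median of neutral control wells and 100% = pilot-screen positive control compound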
# SRC3 inh – human NCOA3 inhibition. Q9Y6Q9. HEK293 GAL4-SRC3 luciferase reporter, luminescence. inhibition, % at 3.6 µM. 0.17% of 360,000 active. AID 588352;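 active = inhibition above a per-campaign cutoff, the mean of all compounds plus 3 SD, cut at about 60% in these data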;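 note: 0% = DMSO-treated cells and 100% = gossypol-treated cells at 36 µM; higher means less SRC3-driven luciferase light from the GAL4 reporter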
# Gli-Sufu block – blocks Gli-Sufu signaling in a luciferase reporter; Sufu-KO-LIGHT fibroblasts, Gli luciferase reporter luminescence; 0.74% of 340,000 active; AID 588413; inhibition, % at 5 µM;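 active = inhibition above about 55%, limit read from the data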;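 note: 0% = DMSO-treated cells and 100% = wells with medium but no cells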
# Active calls of the source: *; ? = inconclusive; · = not tested or not shown. Only some compounds are listed: those with a hit (about 1.1% of all), similar ones and a draw of the others.
SMILES,NR5A2 inv ag,SRC2 inh,NCOA1 inh,Shn3 3UTR inh,SRC3 inh,Gli-Sufu block
COc1ccc(NC(=S)NNc2ccc([N+](=O)[O-])cc2S(=O)(=O)Nc2ccc(C)cc2C)cc1,-13,-1,7,25,-5,-11
C/C(C=NNC(=O)CSc1nc2ccccc2n1C)=C\c1ccccc1,·,-7,·,·,·,·
O=[N+]([O-])c1cccnc1S(=O)(=O)c1ccccc1,-1,-4,-9,98*,8,10
C=CCN1[C@@H](C)COc2cc(F)ccc2S1(=O)=O,·,19,·,·,·,·
CCOc1cc(C=C(C(=O)OC)C(=O)OC)ccc1OCc1ccc([N+](=O)[O-])cc1,32,30,14,96*,21,-42
CC(=O)c1c(C)[nH]c(C(=O)COC(=O)CN2C(=O)C3CCCCC3C2=O)c1C (stereo unspecified),4,0,-18,-3,2,-3
CCn1c(C)[n+](Cc2ccccc2)c2ccc(Cl)cc21,-2,11,14,-3,6,27
S=C(NCCCc1cnc[nH]1)NCCCN(Cc1ccccc1)c1ccc(Br)cn1,31,19,-18,-3,23,·
CC(C)(C)C(=O)Nc1ccc(Sc2ccc([N+](=O)[O-])cc2)cc1,-1,15,19,48,19,13
Cn1c(Cc2csc(N)n2)nnc1SCC(=O)NC1CCCCC1,-15,-4,-1,·,9,2
CCc1ccc(C(=O)Nc2nc3ccccc3[nH]2)cc1,-4,68*,-13,52,4,-33
CCNC(=O)CC1C(=O)N(C)C(=S)N1NC(=O)c1ccc(Cl)cc1 (stereo unspecified),17,-10,11,-16,0,-4
CCc1cc2c(=O)[nH]c(-c3ccccn3)nc2s1,-96,-55,-102,54,-95,58*
Cc1ccc(S(=O)(=O)/N=C2\C=C(Nc3ccc(O)cc3)C(=O)c3ccccc32)cc1,95*,·,90*,97*,92*,94*
c1ccc2c(-c3ccc4nncn4c3)cncc2c1,39,55*,64*,10,62*,·
CC1=C(C)/C(=N\OS(=O)(=O)c2ccc(C)cc2)C=CC1=O,8,6,-18,95*,17,-1
CCOC(=O)c1cccc(NC2c3ccccc3C(=O)N2Cc2ccco2)c1 (stereo unspecified),8,20,-15,90*,-5,37
Cc1onc(-c2ccccc2)c1C(=O)NC(=S)NNC(=O)c1ccc(O)cc1O,89*,23,64*,77,73*,14
COc1ccccc1C(=O)n1ccc2ccc(-c3ccc4ccn(Cc5ccc(C#N)cc5)c4c3)cc21,·,-10,·,·,·,·
O=C(Nc1ccccc1)Nc1nc2ncccn2c1-c1ccc(F)cc1,·,-23,·,·,·,·
CCOC(=O)Cn1cc(CN2CCS(=O)(=O)N(Cc3ccc(F)cc3)C(C(=O)OC)C2)nn1 (stereo unspecified),·,-3,·,·,·,·
CCCCCCCCCCOC(=O)Cn1c(COc2ccccc2)[n+](C)c2ccccc21,0,7,-53,?,8,62*
O=[N+]([O-])c1ccc(O)c(/C=N/Nc2ccc(Cl)nn2)c1,14,-11,68*,70,82*,86*
CC(Cl)C(=O)N1CCC(C(=O)NCC2COc3ccccc3O2)CC1 (stereo unspecified),·,-12,·,·,·,·
CC(=O)NC(c1cccc([N+](=O)[O-])c1)c1ccc2cccnc2c1O (stereo unspecified),83*,34,21,91*,15,·
SMILES,NR5A2 inv ag,SRC2 inh,NCOA1 inh,Shn3 3UTR inh,SRC3 inh,Gli-Sufu block
CC(=O)Nc1ccc(NC(=O)c2nc(S(=O)(=O)Cc3ccccc3)ncc2Cl)cc1,-18,-10,-44,95*,-53,5
c1ccc2c(c1)CCN(c1nc3cc4c(cc3s1)OCCO4)C2,37,58*,44,34,32,18
Cc1ccccc1OCc1n(CC(=O)OC2CC(C)CCC2C(C)C)c2ccccc2[n+]1C (stereo unspecified),24,6,-5,6,34,50
Nc1nc(Cl)nc2c1ncn2C1OC(CO)C(O)C1O (stereo unspecified),0,29,0,41,-2,·
CCOC(=O)c1c(C)nn(-c2ccc(NC(=O)c3c(C)noc3C)cc2)c1C,3,54*,20,7,22,22
CCc1ccc(-c2cc(C(F)(F)F)n3nc(C(=O)Nc4cnn(Cc5ccc(C)cc5)c4)cc3n2)s1,5,·,31,91*,43,14
COc1ccc(Cn2nnnc2C(CC(C)C)N2CCN(c3ccccc3)CC2)cc1 (stereo unspecified),-2,-23,-51,25,2,10
COc1ccc(/C=C2\CC3(OC(=O)c4ccc(F)cc4)CCCN2C3)cc1 (stereo unspecified),·,2,·,·,·,·
CCCCCCCCCCOC(=O)Cn1c(COc2cccc(C)c2)[n+](C)c2ccccc21,13,11,1,59,0,·
C#CC(=O)N(c1ccc(OC)c(OC)c1)C(C(=O)NC1CCCC1)c1cccs1 (stereo unspecified),44,-1,1,87*,37,70*
Cc1ccccc1CN1CCCCC(NC(=O)c2ccccc2F)C1=O (stereo unspecified),·,-5,·,·,·,·
COC(=O)[C@]12C[C@H](CC(=O)NCc3cccs3)C(=O)N(Cc3ccco3)C1=C[C@H](C(C)(C)C)O[C@@H]2C,·,-43,·,·,·,·
O=C(NCc1ccc2c(c1)OCO2)c1nc(S(=O)(=O)Cc2ccccc2F)ncc1Cl,5,-21,-49,95*,-41,4
CCN(CC)c1ccc(N)cc1,20,·,-7,?,2,61*
Cn1c(CO)c(-c2ccccc2)c2cc([N+](=O)[O-])ccc21,6,7,-7,-16,7,-2
C=CCN1C(=O)[C@@H](CC(=O)NCCC(C)C)[C@]2(C(=O)OCC)CCCCC/C=C/12,·,7,·,·,·,·
N#Cc1cc2c(nc1SCC(=O)N1CCOCC1)CCCCC2,59,23,57,32,65*,30
CCCCCn1ccc(=N)cc1,-7,16,-7,32,9,24
CCCNC(=O)CSCc1nc(-c2ccc(SC)cc2)oc1C,-38,4,-26,-28,9,24
COc1ccc(NC(=O)c2cc3c(Cl)nc4ccccc4c3s2)c(OC)c1,0,22,2,0,10,7
C=CCNC(=S)N/N=C(\C)c1ccccn1,101*,14,-41,91*,23,84*
CCn1c(SCC(=O)c2ccc(-c3ccccc3)cc2)nnc1-c1ccccc1OC,·,2,·,·,·,·
COc1cnc(-c2ccccn2)nc1NC(C)C,-2,-1,-15,92*,18,42
CCOC(=O)c1cnc(Nc2nc3ccccc3o2)nc1CSc1ncccn1,·,·,·,·,·,-40
